Screens: PubChem BioAssay, National Center for Advancing Translational Sciences (NCATS)
Luciferase inh – inhibitors of firefly luciferase | purified firefly luciferase, luminescence, 8 min | Potency, µM (highest dose often 57.1 µM), inactives show at the top dose activity change, negative = inhibition, hits mostly inhibitors | 72,000 tested, 2.2% active; further: on the % scale 0 is the no-effect control and ±100 the full control effect; nearly all actives have a fitted effect of over 40% in size
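Firefly luciferase (PKLight detection mix) with 10 uM ATP in pH 7.2 imidazole buffer (KCl, MgCl2, Tween 20, BSA). Compounds tested across a concentration series (qHTS). Luminescence read after 8 min at ambient temperature.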
HEK293 cAMP cs – counter-screen for TSHR agonists: cAMP increase in parental HEK293. parental HEK293 CNG cAMP sensor, membrane potential fluorescence. Potency, µM (top dose mostly 57.1 µM), inactives show top-dose activation, usual class: activators. 73,000 tested, 2.5% active. AID 938; further: % of control where 0% means no effect; nearly all actives have a fitted effect of over 55% in size
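Counterscreen for endogenous-receptor signalling: CNG-channel HEK 293 cells report cAMP rise by membrane depolarization. After 60 min dye equilibration with 100 uM RO 20-1724, compounds incubated 30 min before bottom-read fluorescence at 590 nm.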
15-hLO inh – blocks human 15-lipoxygenase activity | P16050 | purified 15hLO-1, xylenol orange hydroperoxide absorbance | Potency, µM (top dose mostly 57.1 µM), for inactives: top-dose activity change, negative = inhibition, usual class: inhibitors | 74,000 tested, 1.4% active; further: on the % scale 0 is the no-effect control and ±100 the full control effect; nearly all actives have a fitted effect of over 55% in size
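Inhibition is scored from a chromogenic endpoint. After 15 min enzyme-compound contact, arachidonic acid (50 uM final) reacts 6 min with 40 nM 15hLO-1 at room temperature, then Fe-XO reagent is added for 30 min and absorbance ratio recorded.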
PK Bst – alters activity of Bacillus stearothermophilus pyruvate kinase. Potency, µM. 51,000 tested, 1.2% active. purified pyruvate kinase, luminescence ATP production; ribose 5-phosphate activator present at AC10; in the data active means potency below about 11 µM; inconclusive means mostly about 12 µM to 25 µM;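 the screen sought inhibitors and activators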;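 further: scaled between full activation by ribose 5 phosphate and full inhibition by luteolin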
Tau fil binding – binds recombinant human tau filaments. Potency, µM (highest dose often 57.1 µM), inactives show top-dose activity change, negative = inhibition. 71,000 tested, 2% active. P10636. AID 596. recombinant tau filaments, thioflavin S fluorescence, 15 h; filaments grown with octadecylsulfate alongside compound;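 further: on the % scale 0 is the no-effect control and ±100 the full control effect; actives lower thioflavin S fluorescence by blocking filaments or displacing dye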
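Assay mix: 1 uM His-tagged tau, 30 uM sodium octadecylsulfate, thioflavine S dye in HEPES/NaCl/DTT buffer. Compound is added prior to the inducer. Fluorescence after 15 h at 37 C.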
TSHR agonist – agonists of human thyroid stimulating hormone receptor; HEK293-CNG-TSHR cells (CNG channel as cAMP sensor), membrane potential dye, cAMP; Potency, µM (top dose mostly 57.1 µM), inactives show at the highest dose activation, hits mostly activators; 73,000 tested, 0.48% active; AID 926; active means well fitted activation curve with a large enough effect in the main read-out, with a control signal flat, not every such curve was filed as active; inconclusive means small, poorly fitted or top-dose-only effect, or a change in a side signal; inactive means no such curve, though single readings can be large or run the other way; % of control where 0% means no effect;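 further: the control signal comes from parental cells without the receptor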
Target sequence (P16473 whole entry, looked up): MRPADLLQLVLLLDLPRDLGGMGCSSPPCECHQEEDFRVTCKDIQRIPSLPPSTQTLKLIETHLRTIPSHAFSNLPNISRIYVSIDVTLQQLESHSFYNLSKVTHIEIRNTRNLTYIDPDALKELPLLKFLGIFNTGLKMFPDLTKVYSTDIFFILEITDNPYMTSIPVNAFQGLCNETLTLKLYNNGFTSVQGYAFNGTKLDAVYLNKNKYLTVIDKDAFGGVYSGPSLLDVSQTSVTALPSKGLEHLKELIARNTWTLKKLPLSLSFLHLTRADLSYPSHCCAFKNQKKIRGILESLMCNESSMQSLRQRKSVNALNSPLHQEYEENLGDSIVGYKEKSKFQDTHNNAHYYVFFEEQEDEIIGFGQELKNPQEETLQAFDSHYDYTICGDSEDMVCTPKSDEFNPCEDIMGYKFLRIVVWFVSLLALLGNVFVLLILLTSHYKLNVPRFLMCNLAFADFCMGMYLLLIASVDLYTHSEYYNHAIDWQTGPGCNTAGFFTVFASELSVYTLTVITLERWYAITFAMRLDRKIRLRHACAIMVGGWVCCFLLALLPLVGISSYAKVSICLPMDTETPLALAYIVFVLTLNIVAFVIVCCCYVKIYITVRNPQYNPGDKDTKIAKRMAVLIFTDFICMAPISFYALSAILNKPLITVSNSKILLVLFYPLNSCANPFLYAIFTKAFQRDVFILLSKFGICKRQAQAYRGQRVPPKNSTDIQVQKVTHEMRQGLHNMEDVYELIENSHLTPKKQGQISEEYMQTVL
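HEK 293 cells stably expressing TSHR and a modified CNG channel, with CNG-only parental cells as counterscreen, were preloaded 60 min at room temperature with membrane potential dye containing 100 uM RO 20-1724. Compound exposure was 30 min, and depolarization was read as fluorescence at 590 nm.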
The depositor's hits bear a star; [ ] = remark or other dose. Shown are actives, neighbours in structure and some others; about 7.8% of the full set was active somewhere. Unless noted, the call rests on the fitted dose curve; in most records, active means well fitted curve in the direction sought with a large enough effect; inconclusive means small, poorly fitted or top-dose-only effect, or another doubt; inactive means no such curve, though single readings can be large; an effect the other way counts as inactive or inconclusive. Potency means the concentration at half of the fitted maximal effect.

Screening CCCCOc1ccccc1NC(=O)Cn1c(-c2nonc2N)nc2ccccc21 returned Luciferase inh 2%, HEK293 cAMP cs 6.3µM*, 15-hLO inh -4%, PK Bst >57, Tau fil binding inactive and TSHR agonist inconclusive.
`CCCc1nc2oc3cc(OC)ccc3c(=O)c2c(=O)n1Cc1ccco1` gave Luciferase inh 0%, HEK293 cAMP cs 19%, 15-hLO inh -11%, Tau fil binding 0% and TSHR agonist 10%.
CCOC(=O)c1[nH]cc(-c2ccccc2)c1N1CCOCC1 was read as Luciferase inh 3%, HEK293 cAMP cs -1%, 15-hLO inh 25µM*, PK Bst >57, Tau fil binding -5% and TSHR agonist -2%.
c1ccc(C(c2ccccc2)N2CC[C@@]3(CCCNC3)C2)cc1 was read as Luciferase inh 2%[11.4 µM], HEK293 cAMP cs 6%, 15-hLO inh -2%, Tau fil binding inconclusive and TSHR agonist 3%.
Screening Cc1cccc(NC(=O)Cn2nnc(-c3cccs3)n2)c1C returned Luciferase inh -3%, HEK293 cAMP cs -59%, 15-hLO inh -9%, PK Bst >57, Tau fil binding 13µM* and TSHR agonist inconclusive.
For Cc1c(C(=O)OCC(C)(C)CN(C)C)oc2ccccc12 the results were Luciferase inh 13µM*, HEK293 cAMP cs 26%, 15-hLO inh -7%, Tau fil binding -6% and TSHR agonist 16%.
`Cc1nnc(SCC(=O)c2cc(C)n(-c3ccc4c(c3)OCO4)c2C)s1` gave Luciferase inh -9%, HEK293 cAMP cs 16µM*, 15-hLO inh -21%, PK Bst >57, Tau fil binding -12% and TSHR agonist inconclusive.
For C=CCn1c(=O)c2c(C)c(C)sc2n2c(Nc3ccccc3)nnc12 the results were Luciferase inh 1%, HEK293 cAMP cs 10%, 15-hLO inh -9%, PK Bst >57 and Tau fil binding 4%.
Screening COC(=O)c1ccccc1NC(=O)C1COc2ccccc2O1 (stereo not drawn) returned Luciferase inh 0%[25.5 µM] and PK Bst >26.
`Fc1ccc(C(c2nnnn2Cc2ccccc2)N2CCSCC2)cc1` (stereo not drawn) gave Luciferase inh 2%, HEK293 cAMP cs 13µM*, 15-hLO inh -9%, PK Bst >57, Tau fil binding -13% and TSHR agonist inconclusive.
For CCN(CC)C(=O)c1sc2nc(-c3ccc(OC)cc3)cn2c1C the results were Luciferase inh 13µM*, HEK293 cAMP cs 16µM*, 15-hLO inh -4%, PK Bst inactive, Tau fil binding 4% and TSHR agonist inconclusive.
Screening O=C(OCCN(C1=NS(=O)(=O)c2ccccc21)c1ccc(Cl)cc1)c1ccco1 returned Luciferase inh -2%, HEK293 cAMP cs 16µM*, 15-hLO inh -20%, Tau fil binding 14% and TSHR agonist inconclusive.
O=C(/C=C/c1ccc(O)cc1)c1ccc(O)cc1O was read as HEK293 cAMP cs -11%[11.4 µM], 15-hLO inh -10%[11.4 µM] and TSHR agonist -11%[11.4 µM].
Nc1nc(=S)c2[nH]cnc2[nH]1 was read as 15-hLO inh -22%.
Screening Nc1nnc(SCc2ccc(F)cc2Cl)s1 returned Luciferase inh 1%, HEK293 cAMP cs -6%, 15-hLO inh inconclusive, PK Bst >57, Tau fil binding 20µM* and TSHR agonist 12%.
Screening Cn1cnnc1SCC(=O)c1ccc2c(c1)CCCC2 returned Luciferase inh -12%, HEK293 cAMP cs 18%, 15-hLO inh -3%, Tau fil binding -6% and TSHR agonist 3%.
`Cc1ccc(-c2csc3nnc(SCC(=O)Nc4cccc(C)n4)n23)cc1` gave Luciferase inh -1%, HEK293 cAMP cs -6%, 15-hLO inh 14%, PK Bst >57, Tau fil binding 20µM* and TSHR agonist 8%.
CC(NC(=O)c1ccccc1O)c1ccccc1 (stereo not drawn) was read as Luciferase inh 3%, HEK293 cAMP cs 11%[11.4 µM], 15-hLO inh -26%[11.4 µM], Tau fil binding 6%[11.4 µM] and TSHR agonist 6%[11.4 µM].
Screening CC(=O)N1CCN(c2ccccc2NC(=O)COc2ccc(Cl)cc2Cl)CC1 returned Luciferase inh 0%, HEK293 cAMP cs 26%, 15-hLO inh -11%, PK Bst >57, Tau fil binding 15% and TSHR agonist 28%.
Screening Clc1ccccc1-c1ccc(/C=N/n2cnnc2)o1 returned Luciferase inh -10%, HEK293 cAMP cs -2%, 15-hLO inh -5%, Tau fil binding -3% and TSHR agonist 9%.
`Cc1ccc(C)c(-n2c(SCC(=O)Nc3nnc(C)s3)nnc2-c2ccoc2C)c1` gave Luciferase inh 3%, HEK293 cAMP cs 2.5µM*, 15-hLO inh -10%, PK Bst >57, Tau fil binding -4% and TSHR agonist inconclusive.
Screening Cc1ccc(N2CCn3c2nc2c3c(=O)n(CCc3ccccc3)c(=O)n2C)cc1 returned Luciferase inh 3%, HEK293 cAMP cs -2%, 15-hLO inh 4%, PK Bst >57, Tau fil binding 10% and TSHR agonist -15%.
`Cc1ccc(/C=c2\sc3nc(-c4ccccc4Br)nn3c2=O)o1` gave Luciferase inh -20%, HEK293 cAMP cs 9%, 15-hLO inh -2%, PK Bst >57, Tau fil binding -2% and TSHR agonist 24%.
For O=S(=O)(O)c1cc(S(=O)(=O)O)c2c(N=Nc3cccc4ccccc34)c(O)ccc2c1 the results were Luciferase inh inconclusive, HEK293 cAMP cs 8%[11.4 µM], 15-hLO inh -6%[11.4 µM], Tau fil binding 4µM* and TSHR agonist 24%[11.4 µM].
Cc1cccc(CNc2ncncc2-c2cccc(C#N)c2)c1 was read as Luciferase inh 1%[2.29 µM], HEK293 cAMP cs 11%, 15-hLO inh 4%, Tau fil binding 0% and TSHR agonist 18%.
Screening COc1cccc(Oc2cn[nH]c2-c2ccc(O)cc2O)c1 returned Luciferase inh -2%, HEK293 cAMP cs 1µM*, 15-hLO inh inconclusive, PK Bst >57, Tau fil binding -11% and TSHR agonist inconclusive.
`COC(=O)C[C@@H]1O[C@H]1[C@H](C)[C@@H](OC)C(C)C` gave Luciferase inh 0%[11.4 µM], HEK293 cAMP cs 5%[11.4 µM], 15-hLO inh -6%[11.4 µM] and TSHR agonist 5%[11.4 µM].
